# Measured values: PubChem BioAssay (Tox21)
# A number with no mark means an inactive call. Records with an inconclusive call do not appear. Entries that show only a call come without a potency. The source made the active and inactive calls. Unless noted, calls come from the whole dose curve; as a rule, active = well fitted curve in the direction sought with a large enough effect in the repeat runs; inconclusive = weak or mixed curves; inactive = no such curve, though single readings can be large; an effect the other way counts as inactive or inconclusive.
# Key:
# [1] = qHTS assay to test for compound auto fluorescence at 535 nm (green) in HEK293 cells (AID 720680)
# [2] = qHTS assay to test for compound auto fluorescence at 535 nm (green) in HEK293 cell free culture (AID 720682)
# Method in brief: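 No cells present: wells hold DMEM supplemented with 10% FBS, into which compound or vehicle is pinned. Green emission is then recorded (485 nm excitation, 535 nm emission) and scaled to fluorescein.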
# [3] = qHTS assay to test for compound auto fluorescence at 590 nm (red) in HEK293 cell free culture (AID 720683)
# Method in brief: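 Cell-free wells of DMEM with 10% FBS received compound, and intrinsic fluorescence was read at excitation/emission 540/590 nm. Values expressed as equivalence to Rose Bengal sodium.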
# [4] = qHTS assay to test for compound auto fluorescence at 590 nm (red) in HepG2 cell free culture (AID 720684)
# Method in brief: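 Rose Bengal sodium served as the reference for red signal. Test compounds were dispensed into serum-containing MEM (10% FBS) without cells, and plates were read at 540/590 nm.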
# [5] = qHTS assay to test for compound auto fluorescence at 460 nm (blue) in HepG2 cells (AID 720687)
# Method in brief: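 HepG2 cells in MEM with 10% FBS, attached overnight at 37 C, were exposed to compound or DMSO for 1 hr at 37 C, 5% CO2. Blue fluorescence was read at 405/460 nm, with triamterene as reference fluorophore.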
# [6] = qHTS assay for identifying genotoxic compounds that show differential cytotoxicity against isogenic chicken DT40 cell lines with known DNA damage response pathways - wild type cell line (AID 743012); note: nearly all actives have a fitted effect of over 60% in size; note: potency is the fitted concentration of half-maximal effect
# Method in brief: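 Viability by ATP luminescence (CellTiter-Glo, 30 min RT) after 40 h compound treatment at 37 C/5% CO2, using 300 parental DNA repair-proficient DT40 cells per well.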
# [7] = qHTS assay for identifying genotoxic compounds that show differential cytotoxicity against isogenic chicken DT40 cell lines with known DNA damage response pathways - Rev3 mutant cell line (AID 743014); note: nearly all actives have a fitted effect of over 55% in size; note: potency is the fitted concentration of half-maximal effect
# [8] = qHTS assay for identifying genotoxic compounds that show differential cytotoxicity against isogenic chicken DT40 cell lines with known DNA damage response pathways - Rad54/Ku70 mutant cell line (AID 743015); note: nearly all actives have a fitted effect of over 60% in size; note: potency is the fitted concentration of half-maximal effect
# [9] = qHTS assay to identify small molecule antagonists of the androgen receptor (AR) signaling pathway - cell viability counter screen (AID 743033; note: nearly all actives have a fitted effect of over 45% in size)
# [10] = qHTS assay to identify small molecule antagonists of the androgen receptor (AR) signaling pathway using the MDA cell line - cell viability counter screen (AID 743041; note: nearly all actives have a fitted effect of over 45% in size)
# Method in brief: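 Cytotoxicity counter screen: MDA-kb2 AR-luc cells, compound + R1881, 16 h, 37C, 0% CO2; CellTiter-Fluor added at 15.5 h, fluorescence read after 30 min.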
# [11] = qHTS assay to test for compound auto fluorescence at 460 nm (blue) in HepG2 cell free culture (AID 720685)
# Method in brief: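 Cell-free plates of MEM plus 10% FBS received 23 nL compound or DMSO vehicle; blue-channel (405/460 nm) intensity scored against triamterene as reference fluorophore.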
# [12] = qHTS assay to test for compound auto fluorescence at 535 nm (green) in HepG2 cell free culture (AID 720686)
# [13] = qHTS assay to identify small molecule antagonists of the glucocorticoid receptor (GR) signaling pathway - cell viability counter screen (AID 720693); note: nearly all actives have a fitted effect of over 55% in size
# [14] = qHTS assay to test for compound auto fluorescence at 460 nm (blue) in HEK293 cell free culture (AID 720681)
# Method in brief: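 Compounds were added to cell-free DMEM with 10% FBS and fluorescence read directly. The blue channel used 405 nm excitation and 460 nm emission, with triamterene as the reference fluorophore.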
# [15] = biological target: Glucocorticoid receptor (Homo sapiens) (UniProt P04150); assay: qHTS assay to identify small molecule agonists of the glucocorticoid receptor (GR) signaling pathway (AID 720691; active = well fitted activation curve with a large enough effect in the signal ratio in the repeat runs, not every such curve was filed as active; the % refers to the signal ratio)
# Method in brief: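 Agonist-mode qHTS in HeLa cells stably expressing a glucocorticoid-response-element beta-lactamase reporter. Fluorescence intensity read with FRET substrate (2 h, room temperature) after 18 h compound treatment at 37 C.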
# [16] = biological target: Glucocorticoid receptor (Homo sapiens) (UniProt P04150); assay: qHTS assay to identify small molecule antagonists of the glucocorticoid receptor (GR) signaling pathway (AID 720692; active = well fitted inhibition curve with a large enough effect in the signal ratio in the repeat runs, not every such curve was filed as active; the % refers to the signal ratio)
# Method in brief: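 Inhibition of dexamethasone-driven (5 nM final) beta-lactamase expression was measured in GRE-reporter HeLa cells over 18 h at 37C. Fluorescence was read after 2 h with the B/G FRET substrate at room temperature.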
# Chain of Glucocorticoid receptor (Homo sapiens) (P04150 whole entry, looked up): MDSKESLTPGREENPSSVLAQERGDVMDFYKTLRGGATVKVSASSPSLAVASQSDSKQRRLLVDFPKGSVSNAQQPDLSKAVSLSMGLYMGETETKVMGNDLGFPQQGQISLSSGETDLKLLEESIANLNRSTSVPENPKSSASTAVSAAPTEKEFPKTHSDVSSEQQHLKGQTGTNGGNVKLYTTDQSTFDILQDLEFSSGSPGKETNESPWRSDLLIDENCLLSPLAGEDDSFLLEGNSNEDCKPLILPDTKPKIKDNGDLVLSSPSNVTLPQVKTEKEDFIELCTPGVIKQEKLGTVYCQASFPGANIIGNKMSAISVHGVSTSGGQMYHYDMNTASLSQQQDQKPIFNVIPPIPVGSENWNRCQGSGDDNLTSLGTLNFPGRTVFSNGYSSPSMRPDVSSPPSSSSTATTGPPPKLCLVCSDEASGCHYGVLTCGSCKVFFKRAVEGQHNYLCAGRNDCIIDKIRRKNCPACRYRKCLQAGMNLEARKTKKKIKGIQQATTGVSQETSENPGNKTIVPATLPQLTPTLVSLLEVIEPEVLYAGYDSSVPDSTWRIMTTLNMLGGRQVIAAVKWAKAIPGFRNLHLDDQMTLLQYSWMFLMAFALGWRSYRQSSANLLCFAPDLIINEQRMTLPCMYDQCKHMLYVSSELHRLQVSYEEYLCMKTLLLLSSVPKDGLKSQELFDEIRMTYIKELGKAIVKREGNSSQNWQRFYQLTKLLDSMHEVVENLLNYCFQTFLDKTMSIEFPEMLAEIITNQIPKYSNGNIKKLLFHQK
Compound,outcome [1],outcome [2],outcome [3],outcome [4],outcome [5],Potency [6],Potency [7],Potency [8],Potency [9],Potency [10],outcome [11],outcome [12],Potency [13],Potency [14],Potency [15],Potency [16]
COc1ccc(/C=C/c2cc(OC)cc(=O)o2)cc1,inactive,inactive,inactive,inactive,inactive,inactive,inactive,inactive,inactive,inactive,,,,,,
O=C(NC1CCN(CCc2c[nH]c3ccccc23)CC1)c1ccccc1,inactive,inactive,inactive,inactive,inactive,23.7 µM (active),33.5 µM (active),29.8 µM (active),inactive,,inactive,inactive,inactive,,,
O=C(O)c1cccnc1Nc1cccc(C(F)(F)F)c1,inactive,inactive,inactive,inactive,inactive,inactive,inactive,inactive,inactive,,,,inactive,inactive,inactive,inactive
CCC(C)C1N=C(C)C(C)S1 (centres undefined),inactive,inactive,inactive,inactive,inactive,inactive,inactive,,inactive,inactive,,inactive,inactive,inactive,inactive,inactive
C=CC(=O)NC(C)(C)C,inactive,inactive,inactive,inactive,inactive,,inactive,inactive,inactive,,,inactive,inactive,inactive,inactive,inactive
C=CC(C)CCC=C(C)C (centres undefined),inactive,inactive,inactive,inactive,inactive,inactive,inactive,inactive,inactive,inactive,,,,inactive,inactive,inactive
COc1cc(CNC(=O)CCCC/C=C/C(C)C)ccc1O,,inactive,inactive,inactive,inactive,inactive,inactive,inactive,inactive,inactive,inactive,inactive,inactive,inactive,inactive,inactive
O=C(O)c1ccc2cc(O)ccc2c1,inactive,inactive,inactive,inactive,,inactive,inactive,inactive,inactive,inactive,,inactive,inactive,inactive,inactive,
CCCCCCCCCCCCSC#N,inactive,inactive,inactive,inactive,inactive,inactive,inactive,inactive,inactive,inactive,,,inactive,inactive,inactive,
C[C@H](CN1CCCC1)C(=O)c1ccc(C(F)(F)F)cc1,inactive,inactive,inactive,inactive,inactive,6.68 µM (active),10.6 µM (active),8.41 µM (active),inactive,inactive,,inactive,,inactive,inactive,inactive
CC(=O)S[C@H](C(=O)N[C@H]1Cc2ccccc2[C@H]2CCC[C@@H](C(=O)O)N2C1=O)C(C)C,inactive,inactive,inactive,inactive,,inactive,inactive,inactive,inactive,inactive,,inactive,,inactive,inactive,inactive
O=C1c2ccccc2C(=O)c2c1ccc(O)c2O,inactive,inactive,inactive,inactive,inactive,inactive,inactive,inactive,inactive,,,inactive,inactive,inactive,inactive,
[O-][n+]1ccc(Cl)cc1,inactive,inactive,inactive,inactive,inactive,,inactive,inactive,inactive,,,inactive,inactive,inactive,inactive,inactive
CO[C@@H]1COCC[C@@H]1N[C@@H]1CC[C@@](C(=O)N2CCc3ncc(C(F)(F)F)cc3C2)(C(C)C)C1,inactive,inactive,inactive,inactive,,,,,inactive,inactive,,inactive,,inactive,inactive,inactive
O=C(O)c1c2ccccc2cc2ccccc12,inactive,inactive,inactive,inactive,,inactive,inactive,inactive,inactive,inactive,,,inactive,inactive,,
CC(=O)Nc1cccc(N)c1,inactive,inactive,inactive,inactive,inactive,inactive,inactive,inactive,inactive,inactive,,,inactive,inactive,inactive,inactive
Cc1ccc(S(=O)(=O)NC(=O)NC2CCCC2)cc1,,inactive,inactive,inactive,,inactive,inactive,inactive,,,inactive,inactive,inactive,inactive,inactive,inactive
CCCCCCCCCCCC(=O)OCC,,inactive,inactive,inactive,,inactive,inactive,inactive,inactive,inactive,inactive,,inactive,inactive,inactive,inactive
